Screening data (PubChem)
This is one part of a sample in which hits are shown more often than they occur.
Dicer inh – inhibitors of Dicer pre-microRNA processing, primary screen, biochemical, cat-ELCCA, chemiluminescence; Endoribonuclease Dicer (Homo sapiens), Q9UPY3; cat-ELCCA pre-miR-21 Dicer processing; hits give high values; AID 1347074, 2019; z-score at 25 µM; actives 6% (n = 47,000); in the data active = z-score above about 3, passing the limit was not always enough;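 note: plate controls were vehicle for no effect and no enzyme for full effect; higher signal means more uncleaved substrate so more Dicer inhibition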
* hit, by the source's call.

What do the screens show for `COc1cc2nc(N3CCN(C(=O)c4ccco4)CC3)nc(N)c2cc1OC`?
Dicer inh: 0.19

How did O=C1/C(=C/c2ccsc2)CC/C1=C\c1cccs1 do in these assays?
Dicer inh: -1.62

Results for O=C(CSc1nccc(-c2cccs2)n1)Nc1ccccc1 ?
Dicer inh: -0.43

Results for O=C1c2ccccc2C(=O)N1c1ccc([N+](=O)[O-])cc1 ?
Dicer inh: -1.12

Results for C#CC(CC)(CC)NC(=O)c1c(-c2ccccc2Cl)noc1C ?
Dicer inh: 0.03

How did NCCc1ccn[nH]1 do in these assays?
Dicer inh: 0.71

How did CC1=C(C(=O)OCC2CCCO2)C(c2ccccc2C)C2=C(CC(C)(C)CC2=O)N1 (stereo not drawn) do in these assays?
Dicer inh: -0.02

What do the screens show for `COC(=O)CNC(=O)C1CCC(c2ccc(Cl)cc2)CC1` (stereo not drawn)?
Dicer inh: -0.31

What do the screens show for `O=C(Nc1cc(C(F)(F)F)ccc1Cl)C(Cl)Cl`?
Dicer inh: 5.02*

What do the screens show for `Cc1ccc(C(=O)Nc2ccc3[nH]cc(C#N)c3c2)cc1`?
Dicer inh: -0.19

How did COC(=O)c1cc(-c2ccc(S(=O)(=O)N(CCC#N)Cc3ccco3)cc2)c(C(F)(F)F)s1 do in these assays?
Dicer inh: -2.44

How did Oc1ccc2ccccc2c1CN1CCc2ccccc2C1 do in these assays?
Dicer inh: 3.61*

How did CCOCCOC(=O)C(C)Oc1ccc2c(=O)c(Oc3cc(C)c(Cl)c(C)c3)coc2c1 (stereo not drawn) do in these assays?
Dicer inh: -0.19

What do the screens show for `CCc1ccc(C(=O)/C=C/Sc2nc3ccc(C)cc3[nH]2)cc1`?
Dicer inh: 0.92

How did CC1CN(Cc2c(O)ccc3c2oc(=O)c2ccccc23)CC(C)O1 (stereo not drawn) do in these assays?
Dicer inh: 3.09*

How did Cc1ccc(-c2nc(N)sc2-c2ccccc2)cc1 do in these assays?
Dicer inh: 3.14*

What do the screens show for `Cc1cccc(C(=O)NCCSCc2ccc(Cl)cc2Cl)c1`?
Dicer inh: 0.12

Results for CCCCOC(=O)C1=C(C)NC2=C(C(=O)CCC2)C1c1ccc(OC(C)=O)cc1 (stereo not drawn) ?
Dicer inh: -0.42

How did CC(C)n1c(C(F)(F)F)nc2cc(C(=O)Nc3ccc(Cl)cc3)ccc21 do in these assays?
Dicer inh: -1.28

Results for CCN(CC)CCOC(=O)c1ccc2nc(N)sc2c1 ?
Dicer inh: -0.62

How did CCOc1ccc(S(=O)(=O)Nc2c(C)n(C)n(-c3ccccc3)c2=O)cc1 do in these assays?
Dicer inh: 0.71

What do the screens show for `COc1ccccc1C1CCN(c2ccc([N+](=O)[O-])c(OC)c2)CC1`?
Dicer inh: 3.44*

How did CCC(=O)c1cn(CC(=O)N2CCOCC2)c2ccccc12 do in these assays?
Dicer inh: -0.16

What do the screens show for `COc1cc(OC)cc(N2C(=O)C3CC(C)=C(C)CC3C2=O)c1` (stereo not drawn)?
Dicer inh: -2.21

How did CSC1=C(C#N)C(=O)NC(c2cccc3ccccc23)S1 (stereo not drawn) do in these assays?
Dicer inh: 0.89

How did CSc1ccc(CN2CCN(S(C)(=O)=O)CC2)cc1 do in these assays?
Dicer inh: 3.11*

What do the screens show for `CCOc1ccc(C2C3=C(CC(C)(C)CC3=O)Nc3cc4c(cc32)OCO4)cc1` (stereo not drawn)?
Dicer inh: 2.86

What do the screens show for `CN(C)c1ccc(C2C(C#N)=C(N)Oc3c2sc2ccccc32)cc1` (stereo not drawn)?
Dicer inh: 6.01*

How did C=CCOc1ccc(/C(O)=C2/C(=O)C(=O)N(CCCN(C)C)C23C(=O)N(C)c2ccccc23)cc1 (stereo not drawn) do in these assays?
Dicer inh: -2.31

Results for Cc1cc2nc(Nc3nc4ccccc4c(=O)[nH]3)nc(C)c2cc1C ?
Dicer inh: -1.14

Results for Cc1cc(=O)[nH]c(SCC(N)=O)n1 ?
Dicer inh: 4.59*

Results for COc1ccc2oc(C(=O)c3ccc(Cl)cc3)c(N)c2c1 ?
Dicer inh: 10

Results for O=C(/C=C(\C(=O)c1ccccc1)c1ccccc1)c1ccc(C(F)(F)F)cc1 ?
Dicer inh: -1.96

How did Cc1cc(S(=O)(=O)Nc2cccc(F)c2)c(C)c(S(=O)(=O)c2ccccc2)c1 do in these assays?
Dicer inh: 1.8

What do the screens show for `COc1ccccc1NC(=O)N=S1CCN(C(=O)c2ccc(Cl)cc2)CC1`?
Dicer inh: -0.36

How did Cc1ccc(S(=O)(=O)NCCc2ccc(S(N)(=O)=O)cc2)cc1 do in these assays?
Dicer inh: 0.1

What do the screens show for `CC(C)c1nn(-c2ccc(C(F)(F)F)cn2)c(=O)o1`?
Dicer inh: 1.62

Results for COC(=O)Oc1ccc2c(=O)c(-c3ccccc3)coc2c1 ?
Dicer inh: 0.85

What do the screens show for `Nc1nc(NCc2c(Cl)cccc2Oc2ccccc2)n[nH]1`?
Dicer inh: 4.62

What do the screens show for `Cc1cccc(S(=O)(=O)Nc2ccc(-c3cn4cccc(C)c4n3)cc2)c1`?
Dicer inh: 10.4

How did Cc1nc(-c2nnc(-c3ccc(Cl)cc3)o2)c(C(F)(F)F)o1 do in these assays?
Dicer inh: -1.41

Results for Cc1nc(C)c(-c2ccn(S(=O)(=O)c3ccc(Cl)cc3)n2)o1 ?
Dicer inh: 0.48

What do the screens show for `O=C(O)CCCCCN1C(=O)c2cccc3c(Br)ccc(c23)C1=O`?
Dicer inh: 10.6

How did Cc1ccc(C(=O)c2cccc(N3C(=O)c4cccnc4C3=O)c2)cc1C do in these assays?
Dicer inh: -1.14

Results for CCOC(=O)C(=O)Nc1sc2c(c1C(=O)OCC)CC(C)(C)OC2 ?
Dicer inh: 4.85*

What do the screens show for `CC(=O)Nc1cc(N2CCOCC2)c(F)cc1[N+](=O)[O-]`?
Dicer inh: -1.27

Results for Oc1ccc(Cl)cc1C1=NN2C(C1)c1ccccc1OC2c1ccncc1 (stereo not drawn) ?
Dicer inh: -0.87

Results for NS(=O)(=O)c1ccc(-c2ccno2)s1 ?
Dicer inh: 1

What do the screens show for `COc1ccc2c(c1)c(=O)oc1cc3occ(-c4ccc(C)cc4)c3cc12`?
Dicer inh: -1.04

How did N#Cc1cnn2c1[nH]c(=O)c1ccccc12 do in these assays?
Dicer inh: -1.98

Results for CCOC(=O)C1CCN(C(=O)N2c3ccccc3Sc3ccccc32)CC1 ?
Dicer inh: 4.83*

What do the screens show for `CC1=C(C(=O)OCCc2ccccc2)C(c2ccccc2C)C2=C(CCCC2=O)N1` (stereo not drawn)?
Dicer inh: 0.53

How did O=C(NC1CCN(Cc2c(F)cccc2Cl)CC1)C1CCN(C(=O)OCc2ccccc2)CC1 do in these assays?
Dicer inh: -0.87

How did CCOC(=O)C1=NOC2C(=O)N(c3ccc(C)cc3)C(=O)C12 (stereo not drawn) do in these assays?
Dicer inh: 0.74

How did Cc1ccc(C(=O)/C=C/Nc2ccc(Cl)cc2)cc1 do in these assays?
Dicer inh: 1.26

Results for c1ccc2oc(CCCc3nc4ccccc4o3)nc2c1 ?
Dicer inh: 5.48*

How did COc1cccc2c1OC(c1cccc(F)c1)N1N=C(c3ccccc3O)CC21 (stereo not drawn) do in these assays?
Dicer inh: 6.97*

Results for CNC(=S)Nc1ccc(F)cc1F ?
Dicer inh: -0.11

Results for CCOCCOC(=O)COc1ccc2c(=O)c(-c3ccc(Cl)cc3)coc2c1 ?
Dicer inh: 3.45*

What do the screens show for `Cc1ccc2nc(-c3cc(N)ccc3Cl)oc2c1`?
Dicer inh: 4.01*

What do the screens show for `C1=C(N2CCOCC2)Cc2ccccc21`?
Dicer inh: -2.48

How did Cc1ccccc1NC(=O)c1cc(-c2ccccc2)n(-c2ccccc2)c1C do in these assays?
Dicer inh: -1.12
